Consider 18 compounds from PubChem BioAssay (Tox21).

Values joined by “and” are separate entries in the source; they are usually repeats but may differ in a detail not shown here. Identical values can stand only once. Inconclusive results are not listed. Active and inactive are the calls of the source. Calls come from the whole dose curve; as a rule, active = well fitted cell-killing curve with a large enough effect in the repeat runs; inconclusive = weak or mixed curves, or effect the other way; inactive = no such curve, though single readings can be large or run the other way.
Potency is the fitted concentration of half-maximal effect.

This assay can be described thus: qHTS assay to identify small molecule agonists of the vitamin D receptor (VDR) signaling pathway - cell viability counter screen (AID 743224). Note: nearly all actives have a fitted effect of over 50% in size. To be noted: VDR-bla HEK293T viability, CellTiter-Glo luminescence, 16 h; series mostly up to 62.6 µM. Put shortly: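 Compounds were pin-transferred onto VDR-bla cells plated 4 h earlier; following 16 h incubation at 37C, cell viability was quantified by CellTiter-Glo luminescence after 30 min at room temperature.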
(In general: qHTS replaces the single test concentration by a dilution series.)
In the case of `CCC(Cl)C(Cl)C(Cl)CC(Cl)C(Cl)C(C)Cl` (stereo not drawn), the Potency was 38.9 µM (active).

For the compound `[Cl][Au]([Cl])[Cl]`, the Potency is 3.89 µM (active).

For the compound `CCCCCCCCCOC(=O)c1ccc(O)cc1`, the Potency is 17.1 µM (active).

As for `CSc1cnc(C)cn1`, the Potency result was “inactive”.

Turning to `O=C1CCCc2c1cc1ccc3cccc4ccc2c1c34`, the Potency result was “inactive”.

Regarding `COc1cc(-c2ccc(N=C=O)c(OC)c2)ccc1N=C=O`, the Potency result is “inactive”.

`Cc1cc(O)c(Cl)c(C)c1Cl`: the Potency was 43.6 µM (active).

On to `O=C(Nc1cccc([N+](=O)[O-])c1)c1cc2ccccc2cc1O`, for which the Potency is 1.23 µM (active).

For `C=C(C)C(=O)OCC(O)COc1ccc(C(C)(C)c2ccc(OCC(O)COC(=O)C(=C)C)cc2)cc1` (stereo not drawn), the Potency is 12.3 µM (active).

For `CCCCCCCC/C=C\CCCCCCCCOCCO`, the Potency was 25.4 µM (active).

As for `Oc1cccc(-c2c3nc(c(-c4cccc(O)c4)c4ccc([nH]4)c(-c4cccc(O)c4)c4nc(c(-c5cccc(O)c5)c5ccc2[nH]5)CC4)C=C3)c1`, the Potency was 26.6 µM (active).

In the case of `CC(C)(C)NC(=O)[C@@H]1C[C@@H]2CCCC[C@@H]2CN1C[C@@H](O)[C@H](Cc1ccccc1)NC(=O)[C@H](CC(N)=O)NC(=O)c1ccc2ccccc2n1`, the Potency was 44.2 µM (active).

On to `CCCCN(CCCC)C(=O)N(CCCC)CCCC`, for which the Potency entry was “inactive”.

For the compound `CCCCCCCCOC(=O)c1ccc(O)cc1`, the Potency was 21.8 µM (active) and 49 µM (active).

As for `N/C(=N\N=C\c1ccc(Cl)cc1)N/N=C/c1ccc(Cl)cc1`, the Potency is 26.6 µM (active).

Take `COC(=O)c1cc(Cl)ccc1OC`: the Potency result was “inactive”.

On to `C=C(C)C(=O)OCC[N+](C)(C)C`, for which the Potency entry was “inactive”.

Regarding `O=C1c2c(O)ccc(Nc3ccc(CCO)cc3)c2C(=O)c2c([N+](=O)[O-])ccc(O)c21`, the Potency entry is “inactive”.
